Laboratory results as given in article PMC8384837, “Expanding the binding specificity for RNA recognition by a PUF domain”.

What follows are sequences tested against PUM1 PUF domain R5-MRG (Homo sapiens, UniProt Q14671 828-1176, C1007M;Q1011G) (assay: yeast three-hybrid, YBZ-1, SC-Leu-His + 0.5 mM 3-AT, 4 days). Conditions: tags: N-Gal4 AD-HA kept; label: inside an RPR1-promoter hybrid RNA with tandem MS2 sites; ssRNA.
Method in brief: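 Sequencing with Illumina followed PCR amplification of the repeat regions from transformants grown four days on SC-Leu (input) or SC-Leu-His + 0.5 mM 3-AT (selection). The transformants were strain YBZ-1 with a LexA–MS2 coat fusion and a HIS3 reporter, carrying Pumilio-1 PUF domain libraries and matching RNA elements. The interaction score is the log change in variant frequency from input to selection, computed in log2 with a pseudocount of 1 for absent variants.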

Sequence	binding signal
GGCUAGAACUAGUGGAUCCCCCGGCGCCCGGCGGCUCGAGCCCGGGUAAGUGUCAAUAGUCUGCAUGCCGCCGGGCGCCAUGCCUGCAGGUCGACUCUAGAAAACAUG	0.97 log2 enrichment (interaction score)
GGCUAGAACUAGUGGAUCCCCCGGCGCCCGGCGGCUCGAGCCCGGGUAAGUGUAAAUAGUCUGCAUGCCGCCGGGCGCCAUGCCUGCAGGUCGACUCUAGAAAACAUG	0.66 log2 enrichment (interaction score)
GGCUAGAACUAGUGGAUCCCCCGGCGCCCGGCGGCUCGAGCCCGGGUAAGUGUUAAUAGUCUGCAUGCCGCCGGGCGCCAUGCCUGCAGGUCGACUCUAGAAAACAUG	3.12 log2 enrichment (interaction score)
